Assay results as given in PubChem BioAssay (NCATS).
Records with an inconclusive call do not appear. The source made the active and inactive calls. The call rests on the fitted dose curve.

Columns and labels:
[1] = qHTS drug screen for cell cycle checkpoint inhibitors in PARPi-resistant BRCA-mutant ovarian cancer cell lines. (AID 1963452); conditions: PEO1/OlaR viability, CellTiter-Glo luminescence, 96 h; for Z-AUC: stronger effect = lower value
How it was run: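 PEO1, PEO4 and PEO1/OlaR ovarian cancer cells, 600 per well, exposed 96 h at 37C to a dilution series. Viability read by CellTiter-Glo luminescence, normalized to DMSO and empty wells; activity summarized as Z-AUC.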

[2] = qHTS for identification of novel therapeutic agents for treatment of microphthalmiaassociated transcription factor (MiT) renal cell carcinoma (RCC) (AID 1963991); conditions: CellTiter-Glo, 48 h; for z-score: stronger effect = lower value; for Potency: active = Z-AUC below -0.8 in all three lines
How it was run: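 Viability of three TFE3-fusion renal carcinoma lines measured by CellTiter-Glo after 48 h treatment with each of 1912 compounds at 11 concentrations. Responses scaled between DMSO (100%) and empty wells (0%) before curve fitting.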

[3] = measured here: PEO1 parental Z-AUC
[4] = TFE3-RCC UOK109 viability, measured here: UOK109 Z-AUC
[5] = TFE3-RCC viability, measured here: UOK124 Z-AUC
[6] = TFE3-RCC viability, measured here: UOK145 Z-AUC
Potency means the concentration at half of the fitted maximal effect.

Structure (SMILES)	Z-AUC [1]	Z-AUC [1, 3]	Z-AUC ([1]; measured here: PEO4 Z-AUC)	z-score [2, 4]	z-score [2, 5]	z-score [2, 6]	Potency [1]	Potency ([2]; TFE3-RCC UOK109 viability)
O=C(CCN1CCN(C(=O)OCc2cc(Cl)cc(Cl)c2)CC1)c1ccc2[nH]c(=O)oc2c1	0.428 (inactive)	0.576	0.591					
O=c1cc(-c2ccccc2)oc2cc(O)c(O)c(O)c12	0.741 (inactive)	0.629	0.577					
CC1CCC(C(=O)N(c2cc(C#CC(C)(C)C)sc2C(=O)O)C2CCC(O)CC2)CC1 (stereo not given)	0.0164 (inactive)	-0.415	-0.158	1.18	1.68	0.196		
O=C(NC1CCOCC1)c1ccc(-c2cc(-c3cn[nH]c3-c3ccccn3)ccn2)cc1	0.761 (inactive)	0.819	0.929	0.905	1.11	0.561		
CNC(=O)c1ccc2cc(C3(O)CCn4cncc43)ccc2c1 (stereo not given)	-0.914 (inactive)	-0.347	-0.305	0.41	0.546	0.539		
C[C@H](NC(=O)C(=O)Nc1ccccc1C(C)(C)C)C(=O)N[C@@H](CC(=O)O)C(=O)COc1c(F)c(F)cc(F)c1F	0.426 (inactive)	0.799	1.06					
CC(C)(C)OC(=O)N[C@H]1CCCCCC=C[C@@H]2C[C@@]2(C(=O)NS(=O)(=O)C2CC2)NC(=O)[C@@H]2C[C@@H](OC(=O)N3Cc4cccc(F)c4C3)CN2C1=O	0.565 (inactive)	0.658	1.2	0.6	0.826	2.04		
CN(C)Cc1cccc(N=C(c2ccccc2)c2c(O)[nH]c3cc(C(=O)N(C)C)ccc23)c1	-0.969 (inactive)	-0.73	-1.01					
CO[C@H]1C(=O)[C@]2(C)[C@@H](OC)C[C@H]3OC[C@@]3(OC(C)=O)[C@H]2[C@H](OC(=O)c2ccccc2)[C@]2(O)C[C@H](OC(=O)[C@H](O)[C@@H](NC(=O)OC(C)(C)C)c3ccccc3)C(C)=C1C2(C)C		-2.35	-2.45				7.8 nM (active)	
O=c1c(-c2ccc(O)cc2)coc2cc(O)ccc12	1.12 (inactive)	1.51	1.78	0.875	0.542	0.636		
CS(=O)(=O)N(Cc1ccco1)CC(O)Cn1c2ccccc2c2ccccc21 (stereo not given)	1.06 (inactive)	0.549	0.481					
NS(=O)(=O)c1cccc2c1C(=O)c1cccc(O)c1C2=O	-1.32 (inactive)	-1.19	-1.74					
CC(C)(C(=O)NCC(F)(F)C(F)(F)F)C(=O)N[C@@H]1C(=O)Nc2ccccc2-c2ccccc21	0.455 (inactive)	0.706	0.383					
O=C(CCc1ccc(O)cc1)c1c(O)cc(O)cc1O[C@@H]1O[C@H](CO)[C@H](O)[C@H](O)[C@H]1O				-0.101	0.0784	-0.273		
COc1ccc(-n2c(C)c([N+](=O)[O-])c3ccc(O)cc32)cc1	-0.721 (inactive)	-0.631	-0.862	0.538	0.575	0.643		
O=C1c2ccccc2-[n+]2ccc3c([nH]c4ccccc43)c21	-1.18 (inactive)	-1.75	-2.31	-1.69	-2.04	-1.7		1660 nM (active)
COc1ccc2c3c1OC1C[C@@H](O)C=C[C@@]31CCN(C)C2 (stereo not given in full)				0.657	0.378	-0.117		
CCOc1ccc(Nc2nc(-c3c(C)nc4ccccn34)cs2)cc1	-0.0903 (inactive)	-0.777	0.137	-1.91	-2.79	-1.17		2.35 nM (active)
